Bioassay records from PubChem BioAssay.
S1P4 antagonist: S1P4 receptor antagonists, primary screen, cell-based | AID 1510, 2009 | Sphingosine 1-phosphate receptor 4 (Homo sapiens), O95977 | inhibition, % at 4.98 µM | 220,000 compounds, 0.26% hits | S1P4-expressing cells, antagonist mode, reporter read-out; in the data active = inhibition above about 29%
EP2 mod: EP2 receptor modulators, cAMP readout, primary screen, cell-based, HTRF cAMP, PGE2 stimulation; induction, % at 25 µM; Prostaglandin E2 receptor EP2 subtype (Homo sapiens), P43116; AID 940, 2007; 260,000 compounds, 0.83% hits; EP2-expressing cells, cAMP HTRF FRET, PGE2 co-stimulation;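 active = compounds whose cAMP rise, as percent of the full-agonist control response, exceeds 60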;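 also: rat C6 glioma line stably carrying human EP2 under a CMV promoter; the protocol text gives 20 µM as final concentration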
Target sequence (P43116 whole entry, looked up): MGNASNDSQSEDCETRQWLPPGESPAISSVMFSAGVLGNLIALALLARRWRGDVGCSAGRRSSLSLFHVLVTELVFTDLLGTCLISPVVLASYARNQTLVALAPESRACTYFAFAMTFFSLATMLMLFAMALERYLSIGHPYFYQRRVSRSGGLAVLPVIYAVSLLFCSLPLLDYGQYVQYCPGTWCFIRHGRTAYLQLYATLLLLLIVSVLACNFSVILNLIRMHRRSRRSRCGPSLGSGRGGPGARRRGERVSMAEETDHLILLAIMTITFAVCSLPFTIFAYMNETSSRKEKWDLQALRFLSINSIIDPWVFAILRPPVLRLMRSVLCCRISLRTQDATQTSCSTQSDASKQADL
S1P3 antag: S1P3 receptor antagonists, primary screen, cell-based | inhibition, % at 4.98 µM | 170,000 compounds, 0.27% hits | CHO S1P3 NFAT-BLA reporter, FRET fluorescence, antagonist mode;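 active = inhibition above the plate cutoff, the mean inhibition of test wells on that plate plus 3 SD, cut at about 28% in these data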;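 also: cells challenged with S1P at its EC80 of 0.8 µM; blue over green emission ratio from cleaved BLA substrate after 4 h stimulation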
EP2 antag: human EP2 receptor antagonists, primary screen, TR-FRET cAMP, C6 glioma cells. Prostaglandin E2 receptor EP2 subtype (Homo sapiens), P43116. inhibition, % at 25 µM. 260,000 compounds, 0.52% hits. C6 glioma cells expressing human EP2; cells stimulated with saturating PGE2;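 active = percent inhibition above 40 after rounding to a whole number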;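 also: rat C6 glioma host cells with rolipram phosphodiesterase inhibitor present; the protocol text gives 20 µM as final concentration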
S1P4 ag: S1P4 receptor agonists, primary screen, cell-based; S1P4-expressing cell line, agonist reporter assay; activation, % at 4.98 µM; Sphingosine 1-phosphate receptor 4 (Homo sapiens), O95977; 220,000 compounds, 0.35% hits; in the data active = activation above about 11%
Hits are given with their value; 0 = inactive; - = not tested or not shown; ! = not confirmed by another sample. The list is not random: actives were taken first. Their share in the collection is about 1.9%.

SMILES | S1P4 antagonist | EP2 mod | S1P3 antag | EP2 antag | S1P4 ag
Cc1ccc(Nc2nc(NCc3ccco3)c3ccccc3n2)cc1 | 0 | 0 | 0 | 42 | 0
NC(=O)NC(=O)CSc1nc2sc(-c3ccccc3)cc2c(=O)n1-c1ccccc1 | 0 | 64.5 | 0 | 0 | 0
Cc1ccc(NC(=O)Nc2ccccc2C(=O)NCc2ccccc2)cc1 | 0 | 0 | - | 0 | 0
CCc1cc2cc3c(cc2nc1SCC(=O)N1CC(=O)Nc2ccccc21)OCO3 | - | 0 | - | 0 | -
O=C(N/N=C/c1ccccc1)NC1CCCCC1 | 0 | 64 | 0 | 0 | 0
O=C(Cn1nc(-c2cccs2)n(-c2cccnc2)c1=O)N1CCCC1 | - | 0 | - | 0 | -
CCCCC[C@@H](O)[C@@H]1C(=O)O[C@@H](C)[C@@H](O)C=C/C=C\C=CC=C/C=C(/C)[C@H](O)C[C@H](O)C[C@H](O)C[C@H](O)C[C@H](O)C[C@H](O)C[C@@H]1O | - | 0 | - | 50 | -
CCC1CCCCN1C(=O)CSc1nnc(-c2cccnc2)n1-c1cccc(OC)c1 (centres undefined) | - | 0 | - | 0 | -
CC(CO)(CO)N=Cc1cc(I)cc(I)c1O | - | 0 | - | 44 | -
NS(=O)(=O)c1ccc(N2N=C(c3ccccc3)CC2c2cccc(F)c2)cc1 (centres undefined) | 0 | 0 | 0 | 0 | 0
Cc1cc(C)nc(/N=C2/NC(=O)CC(C(=O)O)N2c2ccc(Cl)cc2)n1 (centres undefined) | - | 0 | - | 0 | -
NC(N)=N/N=C/c1ccc(OCc2ccc(Cl)cc2)cc1 | 0 | 0 | - | 64 | 0
N=c1sc2ccccc2n1-c1ccccc1 | 0 | 61.0 | - | 0 | 0
CC(=O)CSc1nnc2c3ccccc3nc(C(C)(C)C)n12 | 0 | 61 | 0 | 0 | 0
CCOC(=O)c1c(C)[nH]c(C)c1C(=O)CSc1nnnn1-c1ccccc1 | 0 | 64 | - | 0 | 0
COc1ccc2cc(CN(Cc3cccs3)C(c3nnnn3C3CCCC3)C(C)C)c(=O)[nH]c2c1 (centres undefined) | - | 69 | - | 0 | -
COc1ccc(CC(=O)NNC(=O)COc2ccc3ccccc3c2)cc1 | 0 | 0 | 0 | 103 | 0
COc1ccc(-c2cc3nccc(C4CCN(C(=O)OC(C)(C)C)CC4)n3n2)cc1OC | - | 80 | - | - | -
Cc1[nH]c(=O)[nH]c(=O)c1NC(=O)CSc1ccc(-c2nc3ccccc3[nH]2)cn1 | - | 0 | - | 0 | -
CC(=O)Nc1cccc(NC(=O)CSc2ncc(-c3ccc(Cl)cc3)n2Cc2ccco2)c1 | 0 | 0 | 0 | 41 | 0
CCOc1ccc2[nH]c(=O)c(CN(CCO)S(=O)(=O)c3ccc(Br)cc3)cc2c1 | - | 0 | - | 0 | -
COc1ccccc1Nc1nc(NCc2ccco2)c2ccccc2n1 | 0 | 0 | 0 | 0 | 0
Cn1c(=O)n(CC(=O)NC(C)(C)C)c2cccnc21 | - | 0 | - | 0 | -
O=C1CSC2(CCN(CCCN3c4ccccc4Sc4ccc(Cl)cc43)CC2)N1 | - | 0 | - | 0 | -
CC(/C=N/NC(=O)NC1CCCCC1)=C\c1ccccc1 | 0 | 0 | 0 | 0 | 0
SMILES | S1P4 antagonist | EP2 mod | S1P3 antag | EP2 antag | S1P4 ag
CCCc1cc(-c2[nH]ncc2-c2ccc3c(c2)OCCCO3)c(O)cc1OC | 0 | 0 | - | 0 | 0
CCOc1ccc(NC(=O)CSc2ncnc3scc(-c4ccccc4)c23)cc1 | - | 0 | - | 0 | -
COC(=O)c1ccc(NC(C)=O)o1 | 0 | 0 | - | 0 | 0
CCOc1ccc(NC(=O)c2ccccn2)cc1 | 0 | 0 | 0 | 0 | 0
COc1cc(/C=C/C(=O)CC(=O)/C=C/c2ccc(O)c(OC)c2)ccc1O | 0 | 0 | 0 | 74 | 0
O=C(CN1CCC(O)(c2ccccn2)CC1)Nc1ccc(F)c(Cl)c1 | - | 0 | - | - | -
CC(C)(C)C(=O)N1CCC(n2nc(-c3cccs3)oc2=O)CC1 | - | 0 | - | 0 | -
N#Cc1c(N)sc(=S)c2c1CCCC2 | 0 | 0 | 0 | 64 | 0
O=C(c1ccco1)N1c2ccccc2Sc2ccccc21 | 0 | 0 | 0 | 44 | 0
COc1ccc(CC(=O)N2CCN=C2SC)cc1 | 0 | 0 | 0 | 0 | 0
Cc1ccc(N=Nc2c(O)c3ccccc3[nH]c2=O)c(S(=O)(=O)N(C)C)c1 | 0 | 0 | 0 | 48.1! | 0
Cc1cccc(Oc2nc(-c3ccccn3)nc3ccccc23)c1 | 0 | 0 | 0 | 0 | 0
CCCCOC(=O)c1[nH]c2c(c1C)C(=O)CC(c1cc(OC)c(OC)c(OC)c1)C2 (centres undefined) | 0 | 0 | 52.5 | 0 | 0
C[C@H]1O[C@H](O[C@@H]2[C@@H](O[C@H]3CC[C@@]4(C)C(CC[C@]5(C)C4CC=C4[C@@H]6CC(C)(C)CC[C@]6(C(=O)O)CC[C@]45C)[C@]3(C)CO)OC[C@@H](O)[C@H]2O)[C@@H](O)[C@H](O)[C@@H]1O (some centres undefined) | - | 0 | - | 0 | -
CSc1ccccc1C(=O)Nc1nc2ccccc2[nH]1 | 0 | 0 | 0 | 0 | 0
COc1ccc([C@@H]2C[C@H](C(=O)Nc3cccnc3Cl)N(C)S(=O)(=O)N2)cc1OC | - | 0 | - | - | -
CCc1cc2ccc(OC)cc2nc1SCC(=O)NNC(=O)c1ccc(OC)cc1 | - | 61.6 | - | 0 | -
CCCC(c1nnnn1C1CCCCC1)N1CCN(CC)CC1 (centres undefined) | - | 0 | - | 0 | -
Cc1ccc(NC2=Nc3ccccc3N3C2=Nc2c(c(C)nn2-c2ccccc2)C3c2ccc(O)c(O)c2)cc1 (centres undefined) | 0 | 0 | - | - | 0
Cc1c(NC(=O)Cn2cc([N+](=O)[O-])cn2)c(=O)n(-c2ccccc2)n1C | 0 | 0 | 0 | 0 | 0
CCOC(=O)c1c(NC(=O)CC2SC(N)=NC2=O)sc2c1CCC(C)C2 (centres undefined) | 0 | 68! | 0 | 0 | 0
O=C(CC1Nc2ccccc2NC1=O)Nc1cc(Cl)ccc1Cl (centres undefined) | - | 0 | - | 0 | -
CCn1c(CNC(=O)Cc2ccc(OC)cc2)nnc1SCC(=O)Nc1nccs1 | 0 | 0 | 60.5 | 0 | 0
CCn1c(SCC(=O)Nc2sc(C)c(C)c2C#N)nc2sc3c(c2c1=O)CCC3 | - | 69 | - | 0 | -
O=S1(=O)c2ccccc2N=NN1Cc1ccc(Cl)cc1 | 0 | 0 | - | 43 | 0
SMILES | S1P4 antagonist | EP2 mod | S1P3 antag | EP2 antag | S1P4 ag
Cc1nc(SCC(=O)Nc2ccccc2F)nc2c1CCCC2 | - | 79 | - | 0 | -
CCc1ccc2[nH]c(=O)c(CN(CCN3CCOCC3)C(=O)Nc3ccccc3Cl)cc2c1 | - | 0 | - | 0 | -
COc1cc(C2=NOC(C(=O)NC3CCCCC3)C2)cc(OC)c1OC (centres undefined) | 0 | 0 | 96.2 | 0 | 0
O=[N+]([O-])c1cccnc1NCCc1ccccc1 | 0 | 0 | 0 | 0 | 0
COc1ccc(CC[N@+]2(C)COc3cc4oc(=O)cc(C)c4cc3C2)cc1OC | - | 0 | - | 51.4 | -
COCc1cc(C)nc2sc3c(=O)n(Cc4ccco4)nnc3c12 | 0 | 0 | 0 | 0 | 0
CCc1ccc2[nH]c(=O)c(CN(Cc3cccs3)C(c3nnnn3C3CCCC3)C(C)C)cc2c1 (centres undefined) | - | 63 | - | 0 | -
Cc1cc2ccc(OC(=O)c3ccc(N=C(N)N)cc3)cc2oc1=O | - | 0 | - | 116 | -
